Test [1] relates to XIP peptide (Xip251-270) binding. The experiment in a line: XIP fragment 251-270 binding compounds – biochemical, small-molecule microarray, fluorescence 635/667 nm, 0.1 µg/mL protein, primary screen (AID 1182). To be noted: fluorescent protein binding, 635 nm, higher = more signal, called active from +8 up or from −8 down.
Test [2] concerns XIP peptide (Xip251-270). The experiment in a line: compounds binding XIP fragment 251-270 – biochemical, small-molecule microarray, fluorescence 635/667 nm, 0.5 µg/mL protein, primary screen (AID 1183). The following applies: fluorescence 635 nm, higher = more signal.
A short description of test [3]: blood-stage malaria parasite viability loss – strain 3D7, DAPI fluorescence, 100 nL, primary screen (AID 1184).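 Further: parasites grown inside human red blood cells in medium with human serum.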 The following applies: P. falciparum 3D7 growth, 3 d, higher = more signal.
Test [4] addresses Homeobox protein Hox-A13 (Mus musculus) (UniProt Q62424). Nature of the test: disruptors of Hoxa13 oligonucleotide interaction – biochemical, fluorescence polarization, labeled oligonucleotide, primary screen (AID 1185). The following applies: Hoxa13:DNA binding, 15 min, higher = more signal, called active from +8 up or from −8 down. On the technique in general: In fluorescence polarisation assays a small probe gives low polarisation when free and higher when bound to something large.

A short description of test [5]: blockers of DNA damage checkpoint Chk1 activation – imaging, HeLa, hydroxyurea, phospho-Chk1 antibody, percent positive cells, primary screen (AID 1186). To be noted: hydroxyurea-induced phospho-Chk1 immunofluorescence imaging, higher = more signal.
The nature of test [6]: blockers of DNA damage checkpoint Chk1 activation – imaging, HeLa, hydroxyurea, phospho-Chk1 nuclear intensity, primary screen (AID 1187). The following applies: hydroxyurea-induced phospho-Chk1 immunofluorescence imaging, higher = more signal.

The structures appear in SMILES notation. Activity calls are given as the source filed them. Unless noted, how the calls were made is not given here.

The values below come from PubChem BioAssay.

Homeobox protein Hox-A13 (Mus musculus), sequence (Q62424 whole entry, looked up): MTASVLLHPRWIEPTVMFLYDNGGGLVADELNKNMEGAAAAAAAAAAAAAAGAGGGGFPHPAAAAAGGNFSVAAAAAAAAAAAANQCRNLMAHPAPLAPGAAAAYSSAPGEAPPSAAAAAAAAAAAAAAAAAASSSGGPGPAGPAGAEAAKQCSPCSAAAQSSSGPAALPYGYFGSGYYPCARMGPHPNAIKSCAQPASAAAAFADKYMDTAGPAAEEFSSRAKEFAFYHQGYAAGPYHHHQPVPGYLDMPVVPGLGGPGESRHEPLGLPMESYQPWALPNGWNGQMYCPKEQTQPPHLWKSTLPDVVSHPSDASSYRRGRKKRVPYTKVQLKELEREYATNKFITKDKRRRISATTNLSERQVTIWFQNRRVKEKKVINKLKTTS

Take `[N-]=[N+]=NCc1ccccc1[C@H]1OC(c2ccc(OCCCO)cc2)=N[C@@]1(CCS(=O)(=O)c1ccccc1)C(=O)N1CCOCC1`: the composite z-score in test [1] was 1.53 (inactive); in test [2], 0.768. The z-score is -2.22 in test [3], -3.2 (inactive) in test [4], -0.0312 (inactive) in test [5] and 0.246 (inactive) in test [6].
For `N#Cc1ccc(NN2C(C(O)C3CCCCC3)C=CC3C(=O)N(c4ccccc4)C(=O)C32)cc1` (stereo unspecified), the composite z-score was 0.769 (inactive) in test [1] and 0.694 in test [2]. Further, the z-score is 0.898 in test [3], -2.14 (inactive) in test [4], -0.14 (inactive) in test [5] and -0.0947 (inactive) in test [6].
As for `COc1ccc(CCN2C(=O)[C@@]3(Cc4ccccc42)c2ccccc2C(=O)N(Cc2ccccc2Cl)[C@H]3c2ccc(CO)cc2)cc1`, the composite z-score was -0.227 (inactive) in test [1] and 0.285 in test [2]. Moreover, the z-score in test [3] is -1.37; in test [4], -0.482 (inactive); in test [5], -0.214 (inactive); in test [6], -0.322 (inactive).
In the case of `[N-]=[N+]=Nc1ccccc1C[C@]1(C(=O)NCCN2CCOCC2)N=C(c2ccc(OCCCO)cc2)O[C@H]1c1ccccc1`, the composite z-score in test [1] is 0.533 (inactive); in test [2] it was 0.902. Besides, the z-score was -2.37 in test [3], -5.89 (inactive) in test [4], 0.184 (inactive) in test [5] and 0.535 (inactive) in test [6].
Take `COCCOC(=O)N1C(=O)[C@@]2(c3cc(C#CC4(O)CCCCCC4)ccc31)[C@H](C(=O)N1CCCCCCC1)[C@H]1C(=O)O[C@H](c3ccccc3)[C@H](c3ccccc3)N1[C@@H]2c1ccccc1OCCO`: the composite z-score in test [1] was -0.0713 (inactive); in test [2] it was 0.762. Also, the z-score in test [3] was -2.39; in test [4], 3.19 (inactive); in test [5], -0.0968 (inactive); in test [6] it was 0.298 (inactive).
Turning to `CCOc1cc(C(O)C2C=CC3C(=O)N(c4ccccc4)C(=O)C3N2Nc2ccc([N+](=O)[O-])cc2)ccc1O` (stereo unspecified), the composite z-score is -0.394 (inactive) in test [1] and 0.546 in test [2]. The z-score in test [3] is -1.76; in test [4] it was -5.51 (inactive); in test [5], 0.555 (inactive); in test [6] it was -0.452 (inactive).
Regarding `O=C1O[C@@H](c2ccccc2)[C@@H](c2ccccc2)N2[C@@H](c3ccc(O)cc3)[C@]3(C(=O)Nc4ccc(C#CC5(O)CCCCCC5)cc43)[C@@H](C(=O)N3CCCCCCC3)[C@H]12`, the composite z-score was 1.51 (inactive) in test [1] and 0.855 in test [2]. Also, the z-score in test [3] was -0.667; in test [4], 1.7 (inactive); in test [5], -0.129 (inactive); in test [6] it was -0.0414 (inactive).
Turning to `CCOC(=O)C[C@H]1[C@H](OC(=O)Cc2ccc3c(c2)OCO3)[C@@H](NC(=O)c2ccc(-c3ccccc3)cc2)c2cc(OCCCO)ccc2N1C(=O)c1ccccc1`, the values for the composite z-score in test [1] and in test [2] were -0.238 (inactive) and 0.729, respectively. Also, the z-score in test [3] is -1.77; in test [4], -1.88 (inactive); in test [5], -0.467 (inactive); in test [6], -0.214 (inactive).
Take `CC(C)N1C(=O)c2ccccc2[C@@H](C(=O)NCCCN(C)C)[C@@H]1c1ccc(CO)cc1`: the composite z-score in test [1] is -0.361 (inactive); in test [2] it was -0.428. Also, the z-score is -1.26 in test [3], -2.54 (inactive) in test [4], -0.0028 (inactive) in test [5] and -0.321 (inactive) in test [6].
In the case of `COC(=O)[C@@]1(Cc2ccc(F)cc2)[C@H]2c3cc(C(=O)N(C)C)n(CCc4ccccn4)c3C[C@H]2CN1C(=O)c1ccccc1`, the composite z-score in test [1] is 0.258 (inactive); in test [2], 0.234. For the same compound, the z-score in test [3] is -1.21; in test [4], -2.89 (inactive); in test [5], -0.0308 (inactive); in test [6], 0.288 (inactive).
On to `COCCOC(=O)N1C(=O)[C@@]2(c3cc(C#CC4=CCCCC4)ccc31)[C@H](C(=O)N1CCc3cc(OC)c(OC)cc3C1)[C@H]1C(=O)O[C@H](c3ccccc3)[C@H](c3ccccc3)N1[C@@H]2c1ccccc1OCCO`, for which the composite z-score in test [1] is 0.0851 (inactive); in test [2] it was 0.544. Further, the z-score is -2.23 in test [3], 2.24 (inactive) in test [4], -0.0513 (inactive) in test [5] and 0.226 (inactive) in test [6].
Take `C=CC[C@@]1(C(=O)N2CCOCC2)N=C(c2ccc(OCCCO)cc2)O[C@@H]1c1ccccc1N=[N+]=[N-]`: the values for the composite z-score in test [1] and in test [2] were 1.18 (inactive) and 0.598, respectively. In addition, the z-score in test [3] was -1.75; in test [4] it was -3.44 (inactive); in test [5] it was -0.217 (inactive); in test [6], -0.141 (inactive).
`COc1cc(CO)ccc1OC(C)=O`: the composite z-score in test [1] is -0.152 (inactive); in test [2], 0.383. Also, the z-score is 0.186 in test [3], 0.472 (inactive) in test [4], -0.111 (inactive) in test [5] and 0.0389 (inactive) in test [6].
As for `COCCOC(=O)N1C(=O)[C@@]2(c3ccccc31)[C@H](C(=O)NC[C@H](O)c1ccccc1)[C@H]1C(=O)O[C@H](c3ccccc3)[C@H](c3ccccc3)N1[C@@H]2c1ccc(OCCO)cc1`, the composite z-score in test [1] was 0.868 (inactive); in test [2], 0.645. The z-score in test [3] was -2.02; in test [4], -4.33 (inactive); in test [5], -0.293 (inactive); in test [6], -0.262 (inactive).
Regarding `O=C1O[C@@H](c2ccccc2)[C@@H](c2ccccc2)N2[C@@H](c3ccc(OCCO)cc3)[C@]3(C(=O)Nc4ccccc43)[C@@H](C(=O)Nc3nc4ccccc4s3)[C@H]12`, the composite z-score is 0.615 (inactive) in test [1] and 0.841 in test [2]. The z-score in test [3] was -0.161; in test [4], 2.18 (inactive); in test [5] it was -0.469 (inactive); in test [6], -0.781 (inactive).
On to `COC(=O)[C@@]1(Cc2ccccc2)[C@H]2c3cc(C(=O)N(C)C)n(Cc4c(-c5ccccc5)noc4C)c3C[C@H]2CN1C(=O)c1ccccc1`, for which the composite z-score is 0.28 (inactive) in test [1] and 0.12 in test [2]. For the same compound, the z-score is -1.74 in test [3], -2.59 (inactive) in test [4], 0.317 (inactive) in test [5] and 0.0597 (inactive) in test [6].
